# Test results reported in the supplement of paper PMC8728848.
# Only a selection was taken, and the strongest signals are over-represented in it overall.
# B1: Dectin2 (Homo sapiens), Q6EIG7 (protein)
# chain: MMQEQQPQSTEKRGWLSLRLWSVAGISIALLSACFIVSCVVTYHFTYGETGKRLSELHSYHSSLTCFSEGTKVPAWGCCPASWKSFGSSCYFISSEEKVWSKSEQNCVEMGAHLVVFNTEAEQNFIVQQLNESFSYFLGLSDPQGNNNWQWIDKTPYEKNVRFWHLGEPNHSAEQCASIVFWKPTGWGWNDVICETRRNSICEMNKIYL
# Tests used:
# Assay in all cases: glycan array binding signal (z-score within array); higher = stronger binding
# Details in all cases: glycan notation: IUPAC condensed, linker removed
# [1] = target: Fuc(a1-2)Gal(b1-3)GlcNAc(b1-3)[Gal(b1-4)GlcNAc(b1-6)]Gal(b1-4)Glc
# Procedure, shortened: (§1)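 Glycan array data were curated from 3228 arrays in the Consortium for Functional Glycomics database and kept only where the protein sequence was available. Glycan names were converted to IUPAC-condensed notation, and columns mapping to the same glycan were averaged. The binding signal is a within-array Z-score, averaged across arrays of the same protein sequence at different concentrations or buffers and across linkers. Negative Z-scores can be read as non-binding.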
# [2] = target: Fuc(a1-2)Gal(b1-3)GlcNAc(b1-3)[Neu5Ac(a2-6)Gal(b1-4)GlcNAc(b1-6)]Gal(b1-4)Glc
# Procedure, shortened: as §1
# Fuc(a1-2)Gal(b1-4)Glc = target: Fuc(a1-2)Gal(b1-4)Glc
# Procedure, shortened: as §1
# [3] = target: Fuc(a1-2)Gal(b1-4)GlcNAc6S
# Procedure, shortened: as §1
# [4] = target: Fuc(a1-2)[Gal(a1-3)]Gal(b1-4)GlcNAc(b1-3)[Fuc(a1-2)[Gal(a1-3)]Gal(b1-4)GlcNAc(b1-6)]GalNAc
# Procedure, shortened: as §1
# [5] = target: Fuc(a1-2)[Gal(a1-3)]Gal(b1-4)[Fuc(a1-3)]GlcNAc
# Procedure, shortened: as §1
# [6] = target: Fuc(a1-2)[GalNAc(a1-4)]Gal(b1-4)GlcNAc
# Procedure, shortened: as §1
# Fuc(a1-4)GlcNAc = target: Fuc(a1-4)GlcNAc
# Procedure, shortened: as §1
# Gal(b1-3)Gal = target: Gal(b1-3)Gal
# Procedure, shortened: as §1
# [7] = target: Gal(b1-3)GlcNAc(b1-3)Gal(b1-4)GlcNAc(b1-2)Man(a1-3)[Gal(b1-3)GlcNAc(b1-3)Gal(b1-4)GlcNAc(b1-2)Man(a1-6)]Man(b1-4)GlcNAc(b1-4)GlcNAc
# Procedure, shortened: as §1
# [8] = target: Gal(b1-3)GlcNAc(b1-3)Gal(b1-4)GlcNAc(b1-2)[Gal(b1-3)GlcNAc(b1-3)Gal(b1-4)GlcNAc(b1-6)]Man(a1-6)[Gal(b1-3)GlcNAc(b1-3)Gal(b1-4)GlcNAc(b1-2)Man(a1-3)]Man(b1-4)GlcNAc(b1-4)[Fuc(a1-6)]GlcNAc
# Procedure, shortened: as §1
# [9] = target: Gal(b1-3)[Fuc(a1-4)]GlcNAc
# Procedure, shortened: as §1
# Gal(b1-4)Glc6S = target: Gal(b1-4)Glc6S
# Procedure, shortened: as §1
# [10] = target: Gal(b1-4)GlcNAc(b1-2)[Gal(b1-4)GlcNAc(b1-4)]Man(a1-3)[Gal(b1-4)GlcNAc(b1-2)Man(a1-6)]Man(b1-4)GlcNAc(b1-4)GlcNAc
# Procedure, shortened: as §1
# [11] = target: Gal(b1-4)GlcNAc(b1-2)[Gal(b1-4)GlcNAc(b1-4)]Man(a1-3)[GlcNAc(b1-4)][Gal(b1-4)GlcNAc(b1-2)[Gal(b1-4)GlcNAc(b1-6)]Man(a1-6)]Man(b1-4)GlcNAc(b1-4)GlcNAc
# Procedure, shortened: as §1
# [12] = target: Gal(b1-4)GlcNAc(b1-3)Gal(b1-4)GlcNAc(b1-3)Gal(b1-4)GlcNAc(b1-2)Man(a1-3)[Gal(b1-4)GlcNAc(b1-3)Gal(b1-4)GlcNAc(b1-3)Gal(b1-4)GlcNAc(b1-2)Man(a1-6)]Man(b1-4)GlcNAc(b1-4)[Fuc(a1-6)]GlcNAc
# Procedure, shortened: as §1
# [13] = target: Gal(b1-4)GlcNAc(b1-3)GalNAc
# Procedure, shortened: as §1
# [14] = target: Gal(b1-4)GlcNAc(b1-3)[Fuc(a1-3)GlcNAc(b1-6)]Gal(b1-4)Glc
# Procedure, shortened: as §1
# [15] = target: GlcNAc(b1-3)Gal(b1-4)GlcNAc(b1-3)[GlcNAc(b1-3)Gal(b1-4)GlcNAc(b1-3)]GalNAc
# Procedure, shortened: as §1
# [16] = target: GlcNAc(b1-3)Gal(b1-4)GlcNAc(b1-6)[Gal(b1-3)]GalNAc
# Procedure, shortened: as §1
# [17] = target: GlcNAc(b1-3)[GlcNAc(b1-4)][GlcNAc(b1-6)]GlcNAc
# Procedure, shortened: as §1
# [18] = target: GlcNAc(b1-4)[GlcNAc(b1-6)]GalNAc
# Procedure, shortened: as §1
# [19] = target: Kdn(a2-3)Gal(b1-4)[Fuc(a1-3)]GlcNAc
# Procedure, shortened: as §1
# [20] = target: Man(a1-2)Man(a1-2)Man(a1-3)Man
# Procedure, shortened: as §1
# [21] = target: Man(a1-2)Man(a1-2)Man(a1-6)[Man(a1-3)]Man
# Procedure, shortened: as §1
# Man(a1-2)Man(a1-3)Man = target: Man(a1-2)Man(a1-3)Man
# Procedure, shortened: as §1
# [22] = target: Man(a1-2)Man(a1-3)[Man(a1-2)Man(a1-6)]Man
# Procedure, shortened: as §1
# [23] = target: Man(a1-2)Man(a1-3)[Man(a1-2)Man(a1-6)]Man(a1-6)[Man(a1-2)Man(a1-2)Man(a1-3)]Man
# Procedure, shortened: as §1
# [24] = target: Man(a1-2)Man(a1-6)[Man(a1-3)]Man(a1-6)[Man(a1-2)Man(a1-2)Man(a1-3)]Man
# Procedure, shortened: as §1
# [25] = target: Man(a1-2)Man(a1-6)[Man(a1-3)]Man(a1-6)[Man(a1-2)Man(a1-2)Man(a1-3)]Man(b1-4)GlcNAc(b1-4)GlcNAc
# Procedure, shortened: as §1
# [26] = target: Man(a1-3)[Man(a1-6)]Man(a1-6)[Man(a1-2)Man(a1-3)]Man(b1-4)GlcNAc(b1-4)GlcNAc
# Procedure, shortened: as §1
# [27] = target: Neu5Ac(a2-3)Gal(b1-3)GalNAc
# Procedure, shortened: as §1
# [28] = target: Neu5Ac(a2-3)Gal(b1-3)[Fuc(a1-4)]GlcNAc
# Procedure, shortened: as §1
# [29] = target: Neu5Ac(a2-3)Gal(b1-3)[GlcNAc(b1-6)]GalNAc
# Procedure, shortened: as §1
# [30] = target: Neu5Ac(a2-3)Gal(b1-3)]Neu5Ac(a2-3)Gal(b1-4)]GlcNAc
# Procedure, shortened: as §1
# [31] = target: Neu5Ac(a2-3)Gal(b1-4)GlcNAc(b1-2)Man(a1-3)[GlcNAc(b1-4)][Neu5Ac(a2-3)Gal(b1-4)GlcNAc(b1-2)Man(a1-6)]Man(b1-4)GlcNAc(b1-4)GlcNAc
# Procedure, shortened: as §1
# [32] = target: Neu5Ac(a2-3)Gal6S(b1-4)[Fuc(a1-3)]GlcNAc
# Procedure, shortened: as §1
# Neu5Ac(a2-6)GalNAc = target: Neu5Ac(a2-6)GalNAc
# Procedure, shortened: as §1
# [33] = target: Neu5Ac(a2-6)GalNAc(b1-4)GlcNAc
# Procedure, shortened: as §1
# [34] = target: Neu5Ac(a2-8)Neu5Ac(a2-3)[GalNAc(b1-4)]Gal(b1-4)Glc
# Procedure, shortened: as §1
# [35] = target: Neu5Ac(a2-8)Neu5Gc(a2-3)Gal(b1-4)GlcNAc
# Procedure, shortened: as §1
# [36] = target: Neu5Gc(a2-8)Neu5Gc(a2-3)Gal(b1-4)GlcNAc(b1-3)Gal(b1-4)GlcNAc
# Procedure, shortened: as §1
binder,measurement,setting,value
B1,glycan array binding signal (z-score),[1],-0.199
same,glycan array binding signal (z-score),[2],-0.182
same,glycan array binding signal (z-score),Fuc(a1-2)Gal(b1-4)Glc,-0.165
same,glycan array binding signal (z-score),[3],0.311
same,glycan array binding signal (z-score),[4],-0.136
same,glycan array binding signal (z-score),[5],-0.1
same,glycan array binding signal (z-score),[6],-0.122
same,glycan array binding signal (z-score),Fuc(a1-4)GlcNAc,-0.102
same,glycan array binding signal (z-score),Gal(b1-3)Gal,-0.111
same,glycan array binding signal (z-score),[7],0.015
same,glycan array binding signal (z-score),[8],1.31
same,glycan array binding signal (z-score),[9],-0.15
same,glycan array binding signal (z-score),Gal(b1-4)Glc6S,-0.188
same,glycan array binding signal (z-score),[10],0.09
same,glycan array binding signal (z-score),[11],-0.17
same,glycan array binding signal (z-score),[12],-0.086
same,glycan array binding signal (z-score),[13],-0.186
same,glycan array binding signal (z-score),[14],-0.161
same,glycan array binding signal (z-score),[15],-0.182
same,glycan array binding signal (z-score),[16],-0.196
same,glycan array binding signal (z-score),[17],1.3
same,glycan array binding signal (z-score),[18],1.29
same,glycan array binding signal (z-score),[19],-0.14
same,glycan array binding signal (z-score),[20],10.3
same,glycan array binding signal (z-score),[21],13.5
same,glycan array binding signal (z-score),Man(a1-2)Man(a1-3)Man,4.35
same,glycan array binding signal (z-score),[22],7.43
same,glycan array binding signal (z-score),[23],13.9
same,glycan array binding signal (z-score),[24],3.05
same,glycan array binding signal (z-score),[25],1.38
same,glycan array binding signal (z-score),[26],1.16
same,glycan array binding signal (z-score),[27],0.09
same,glycan array binding signal (z-score),[28],-0.165
same,glycan array binding signal (z-score),[29],-0.193
same,glycan array binding signal (z-score),[30],-0.206
same,glycan array binding signal (z-score),[31],-0.193
same,glycan array binding signal (z-score),[32],-0.193
same,glycan array binding signal (z-score),Neu5Ac(a2-6)GalNAc,-0.176
same,glycan array binding signal (z-score),[33],-0.192
same,glycan array binding signal (z-score),[34],-0.177
same,glycan array binding signal (z-score),[35],-0.21
same,glycan array binding signal (z-score),[36],-0.206
